# Laboratory results published in ChEMBL document CHEMBL3988442, “University of Dundee, Small-Polar-MMV Screening Library” (2021).
# Among all 48,000 compounds or so, about 13,000 (27%) showed an effect of 50% or more. The list shows a part of the results.
# System: Wolbachia pipientis
# Assay: Anti-Wolbachia Cell-Based Screen
# Assay type: functional
# Parameters: scale not given: in the data most compounds retested in dose-response had high values
# Settings: 5 µM
row,Compound,Percent Effect [%]
1,CC(=O)N1CC2(CCCCN2Cc2ccc(Cl)cc2)Cc2ccccc21 (stereo not drawn),100.4
2,Cc1ccc(S(=O)(=O)NCCNC(=O)c2ccoc2)cc1C,3.538
3,Cc1cc(C(=O)N2CCCC(n3cncn3)C2)c(C)n1C1CC1 (stereo not drawn),0.2394
4,Cc1nc(CCNc2ccc(-c3nc(C)c(C)c(=O)[nH]3)cn2)cs1,1.722
5,COCCN1CCC(CN(C)c2ncnc3c2c(C)nn3C)C1 (stereo not drawn),-22.39
6,COCC(=O)N1CCCCC1c1nc(N(C)C)ncc1-c1cc(C)no1 (stereo not drawn),90.99
7,Cc1ccc(C(C)(O)CNC(=O)c2scnc2C)o1 (stereo not drawn),-6.969
8,C1CCC(N2CCCN(c3nc(C4CC4)no3)CC2)C1,19.76
9,CCOC(=O)N1CCN(c2nc(NCCCO)c3ccccc3n2)CC1.Cl,3.007
10,Cc1noc2ncc(C(=O)NCC3CCOC3)cc12 (stereo not drawn),-15.76
11,O=C1OCCN1CC(=O)N1C[C@H]2CC[C@@H]1CN(C(=O)c1cccnc1)C2,-9
12,CN(c1cccnn1)[C@@H]1CC[C@@H]2CN(Cc3ccccc3C(=O)O)C[C@@H]21,106.4
13,Cc1cccc(CN2CCC(c3csc4nccn34)CC2)n1.O=CO,151.3
14,CC(Oc1ccc(F)cc1F)C(=O)N1CCC2(CC1)CC(=O)N(C)C2 (stereo not drawn),-15.1
15,Cn1ccnc1CCNC(=O)C1CCCN(Cc2cccc(F)c2)C1 (stereo not drawn),-2.372
16,Cc1ncnc2c1CCN(C(=O)c1ccsc1)CC2,-12.52
17,Cc1ccc(C(=O)N2CCCCC2CN(C)C)cc1 (stereo not drawn),107.2
18,CN(C)C1CCC2(CCN(Cc3cccnc3)CC2)c2ccccc21.O=C(O)C(F)(F)F.O=C(O)C(F)(F)F.O=C(O)C(F)(F)F (stereo not drawn),103.9
19,CC1CCN(CC(O)Cn2cnc3ccc(Cl)cc3c2=O)CC1 (stereo not drawn),-0.72
20,CC(C(=O)N1CCN(c2ccc(F)cc2)CC1)n1ccnc1 (stereo not drawn),2.016
21,Cc1cc(CNc2cc(Cl)ccc2OCCS(C)(=O)=O)no1,12.16
22,COc1ccccc1N1CCN(C(=O)CCn2nnnc2C)CC1(C)C,3.802
23,CCN(Cc1c(C)nn(C)c1C)C(=O)C1COc2ccccc2C1 (stereo not drawn),-5.134
24,Cc1noc(CNC(=O)NCCc2ccc(Cl)cc2)n1,-5.738
25,Cc1csc(Nc2cc(C3CN(c4ccncn4)C3)nc(C)n2)n1,120.5
26,COc1ccc(NC(=O)Nc2c(O)c3ccccc3oc2=O)cc1,106

row,Compound,Percent Effect [%]
1,CN(C)Cc1cc(=O)n2c(n1)CN(Cc1ccco1)CCC2,2.843
2,CCc1nn(C)c(CC)c1CNC(=O)Nc1cccc2c1CCN2C,-5.732
3,O=C1NCCCC12CCN(Cc1ccc(SC3CCCCC3)o1)C2 (stereo not drawn),4.336
4,CN(C)C(=O)CNC(=O)c1ccc2ccc(N(C)CC3CC3)n2c1,99.28
5,COCCOc1ncccc1C(=O)N1CCCC1Cn1cc(C)cn1 (stereo not drawn),71.82
6,COCC(=O)N(Cc1cccnc1)CC1CCN(C2CCCC2)CC1,-6.321
7,COC(=O)N1CC[C@@]2(C1)[C@H](OC)CN(c1ccccc1)S2(=O)=O,101.1
8,c1cnc2[nH]c(C3CCNCC3)c(CN3CCOCC3)c2c1,102.1
9,Cc1nccc(C(=O)N2CCOC(c3nc(C(C)C)n[nH]3)C2)n1 (stereo not drawn),122.6
10,c1cc2n(n1)CC(CNCc1ccc(OC3CCCC3)nc1)CN2 (stereo not drawn),90.58
11,CC(NC(=O)NCc1cscn1)c1ccc(N2CCOCC2)cc1 (stereo not drawn),-18.24
12,CCN(CC)S(=O)(=O)N1CCCC(c2nccn2Cc2ccncc2)C1 (stereo not drawn),6.265
13,Cc1nc(C2(NCc3ccc(C#N)cc3F)CCCC2)no1,14.6
14,CSc1nc(C2CC2)nc(C)c1C(=O)NCc1ncc(C)o1,6.945
15,CCC(CO)N(Cc1ccsc1)Cc1ccc(-c2ccn[nH]2)s1 (stereo not drawn),-9.048
16,CCOCCCNC(=O)CN(c1ccc(F)c(F)c1)S(C)(=O)=O,103.3
17,O=C(CN1CCCCC1Cn1cncn1)NC1CCN(C2CC2)CC1 (stereo not drawn),-6.056
18,CN(Cc1cncnc1)[C@@H]1CN(C(=O)C2CC2)[C@@H]2CCCO[C@H]12.O=C(O)C(F)(F)F,103.9
19,CN1CCCC[C@@H]2[C@H]1[C@@H](c1ccccc1)CCN2C(=O)c1ccncc1,88.59
20,CCN1CCC(CNC(=O)Nc2cccnc2OC)CC1,15.3
21,COc1cccc2c1OCC(C(=O)N1CCC(N3CCSCC3)CC1)C2 (stereo not drawn),-10.16
22,COc1cccc(CNCC2CN(C)CCO2)c1 (stereo not drawn),98.93
23,CCN1C[C@H]2C3(CCN(C(C)=O)CC3)CC[C@@]2(C(=O)N(C)C)C1.O=C(O)C(F)(F)F,6.202
24,CC(=O)c1cccc(C(=O)N2C[C@@H](CN3CCCCCC3)[C@@H](CO)C2)c1,-7.849
25,CN(Cc1cn2c(n1)CN(Cc1ccsc1)CC2)Cc1ccco1.O=C(O)C(F)(F)F.O=C(O)C(F)(F)F,-7.727
26,CCOCCCNC(=O)c1cc(C(C)C)nc(N2CCCCCC2)n1,4.863

row,Compound,Percent Effect [%]
1,CC(COc1ccccc1)NCc1nncn1C1CCCCC1 (stereo not drawn),-38.9
2,Cc1cc(C)c2nc(CN[C@H]3CCCNC3)cc(O)c2c1,1.45
3,Cc1ccoc1C(=O)NC1CCN(Cc2csc3c(F)cccc23)CC1,2.463
4,COc1coc(CN2CCCC(CCc3ccc(F)c(F)c3)C2)cc1=O (stereo not drawn),29.51
5,Cc1cc(N[C@H](CO)c2ccccc2)n2nc(C)cc2n1,1.495
6,O=C(CCO)N[C@H]1CN(CC2CCC2)C[C@@H]1c1ccccc1,4.649
7,CCc1ncncc1C(=O)NCCNc1ncnc2sccc12,-23.73
8,c1nc(N2CCCC2)ncc1CN1CCCC(CN2CCCCC2)C1 (stereo not drawn),95.39
9,Cc1csc(CN2C[C@@H]3COC[C@]3(COCC(=O)N(C)C)C2)n1.O=C(O)C(F)(F)F,103.7
10,O=C(CC1CCN(CCc2ccccc2)CC1)N1CCCOCC1,161.2
11,CC1Cc2ccccc2N1Cc1occc1C(=O)O (stereo not drawn),-32.9
12,c1csc(-c2nc(CNC3CCc4ncnn4C3)co2)c1 (stereo not drawn),-0.5039
13,CN1CCN(C(=O)c2cnc3c(cnn3C3CCCC3)c2)CC1,4.55
14,O=C(O)C(F)(F)F.O=C1COC2(CCN(Cc3cccs3)CC2)CN1c1ccccc1,-12.07
15,O=C(CO)N1CCCC2(CCN(c3ccsc3)C2=O)C1 (stereo not drawn),-8.553
16,CN(C)C(C(=O)N1CCN(S(N)(=O)=O)CC1)c1ccccc1F (stereo not drawn),-29.81
17,CC(Cn1cccn1)NC(=O)Nc1nccs1 (stereo not drawn),-3.735
18,CS(=O)(=O)CCS(=O)(=O)Cc1cc(Cl)c2c(c1)OCCCO2,-7.786
19,CCSc1ncc(CN2CCN(c3ncc(C)c(N)n3)CC2)cn1,-0.8762
20,Cc1n[nH]cc1CNCC1(c2cccc(F)c2)CCOCC1.Cl,8.493
21,CC(C)CCn1cc(C(C(=O)O)N2CCSCC2)cn1 (stereo not drawn),100.1
22,Cc1nc(CNCc2c(C)nn(C)c2N2CCOCC2)cs1,-13.32
23,COCCn1cc(C(=O)N2CCCC2c2cccs2)c2ccccc21 (stereo not drawn),20.58
24,COc1ccccc1-c1noc(CCC(=O)NC(C)Cn2cccn2)n1 (stereo not drawn),-41.91
25,CCC[C@@H]1CN(S(=O)(=O)c2ccc(OC)c(OC)c2)C[C@H]1NC(C)=O,-5.851
26,Cc1nn(CC(=O)O)c2nccc(-c3ccc(F)cc3)c12,132.8

row,Compound,Percent Effect [%]
1,CC(C)NC(=O)CC1COC2(CCN(Cc3ccsc3)CC2)C1.O=C(O)C(F)(F)F (stereo not drawn),89.57
2,Cc1ccccc1CCCN(C)S(C)(=O)=O,5.397
3,O=C(NCCc1coc(-c2ccc(F)cc2)n1)NC1CCC(O)CC1 (stereo not drawn),2.186
4,CCn1nc(C)cc1C(=O)N1C[C@@H]2C[C@@H](C)O[C@@H]2C1.O=C(O)C(F)(F)F,99.49
5,C=C/C=c1\c(=C/C)oc2c(NCc3ccccc3)ncnc12,107.1
6,CC(NC(=O)NC1CCN(CC2CCCC2)CC1)c1nccs1 (stereo not drawn),-2.566
7,COc1ccc(C[C@H]2CN(c3cc(OC)ncn3)CC[C@H]2OC)cc1.O=C(O)C(F)(F)F,-1.133
8,CN(Cc1cnn(-c2ccccc2)n1)CC1CCCN1c1cccnn1 (stereo not drawn),15.2
9,Cc1cc(C(=O)N2CCC(c3nnc(Cn4ccnc4)n3C)CC2)cs1,95.2
10,COc1cc(CC(=O)Nc2cccc(C(=O)N(C)C)n2)ccc1C,-9.433
11,CC(C)Oc1cc(N2CCC(N3CCC(O)CC3)CC2)nc(N)n1,11.59
12,CN1CCC(N[C@@H]2CO[C@H](CNC(=O)Nc3ccccc3)[C@H]2O)CC1,-15.1
13,Cc1[nH]ccc1C(=O)N(Cc1ccc(O)cc1)CC1CC1,16.53
14,O=C(c1ccc2[nH]ccc2c1)N1CCCSCC1CN1CCCC1 (stereo not drawn),105.2
15,O=C(O)[C@@H]1CN(Cc2ccc(-c3cc[nH]n3)s2)C[C@H]1C1CC1,7.901
16,Nc1nc2c(c(N3CCOCC3)n1)CCN(C(=O)c1ccc[nH]1)CC2,39.51
17,Cc1cc(C(=O)N2CCCC(Cn3cc(C4CC4)nn3)C2)nc(C)n1 (stereo not drawn),-17.66
18,CCc1ccc2c(C3CN(CC4CCC4)C3)ncn2c1.O=C(O)C(F)(F)F,1.201
19,CCOc1ccc(CNC(=O)N2CCCC(CO)C2)cc1F (stereo not drawn),1.945
20,CC(C)NC(=O)N1CCCn2cnc(CN3CCCC3=O)c2C1,81.15
21,O=c1cc(CN2CCCC2)nc2n1CCCN(Cc1ccsc1)C2,8.942
22,Cc1nc(N2CCCCC2)ncc1-c1cc(=O)[nH]c(N2CCCC2)n1,-11.82
23,O=C(c1ccnnc1)N1CC[C@@H](O)[C@@H]1Cc1ccccc1,101.5
24,Cc1cc(C)nc(N2CCC(NCCSc3nnnn3C)CC2)n1,-14.51
25,COCC1c2nnn(CC3CC3)c2CCN1C(=O)c1cc(C)on1 (stereo not drawn),18.93
